From PubChem
Hits are enriched below; roughly 1.3% of the tested compounds scored in any of these assays.
SARS 3CLpro inh = SARS-CoV 3CLpro protease inhibitors, primary screen, biochemical, quenched FRET | recombinant SARS-CoV 3CLpro, quenched FRET peptide cleavage | inhibition, % at 6 µM | 290,000 compounds, 0.14% hits | AID 1706, 2009; in the data active = inhibition above about 12%
DUSP3 inh = VHR1 phosphatase inhibitors, primary screen, biochemical, absorbance, uHTS; Dual specificity protein phosphatase 3 (Homo sapiens), P51452; recombinant VHR phosphatase, pNPP absorbance; inhibition, % at 13.3 µM; 290,000 compounds, 0.52% hits; in the data active = inhibition above about 50%
Target sequence (P51452 whole entry, looked up): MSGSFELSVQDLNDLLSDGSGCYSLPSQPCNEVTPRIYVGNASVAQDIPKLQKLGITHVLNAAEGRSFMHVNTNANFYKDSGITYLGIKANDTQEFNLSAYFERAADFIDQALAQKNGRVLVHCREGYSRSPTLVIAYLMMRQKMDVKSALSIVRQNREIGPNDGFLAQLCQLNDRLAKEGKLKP
CCHF vOTU inh-1 = CCHFV vOTU protease inhibitors, primary screen, biochemical, Pep-AMC substrate, fluorescence; Crimean-Congo hemorrhagic fever virus L polyprotein viral ovarian tumor (vOTU) protease …; 370,000 compounds, 0.55% hits; inhibition, % at 11.5 µM; also: 0% = vehicle wells with enzyme and 100% = no enzyme wells
PriA SSB inh = inhibitors of Klebsiella pneumoniae PriA binding to SSB C-terminal tail, primary screen, biochemical, AlphaScreen; PriA–SSB C-terminal tail interaction (Klebsiella pneumoniae); AlphaScreen SSBct-PriA binding, biotinylated peptide; inhibition, % at 33 µM; 430,000 compounds, 0.6% hits; in the data active = inhibition mostly above about 37%, no sharp cut-off; inactive = mostly below about 20%;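 also: plate controls were negative control peptide for no effect and reference peptide for full effect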
Mtb hypoxia inh = PubChem AID 1159583 | fluorescence inhibition, % (no concentration beside the values) | M. tuberculosis hypoxia-regulated fluorescent reporter, fluorescence | 300,000 compounds, 0.1% hits; in the data active = fluorescence inhibition mostly above about 23%, no sharp cut-off; inactive = mostly below about 17%
CCHF vOTU inh-2 = CCHFV vOTU protease inhibitors, confirmation, biochemical, Pep-AMC substrate, fluorescence | shares compounds with CCHF vOTU inh-1 | Recombinant CCHFV vOTU | inhibition, % at 11.5 µM | 1,900 compounds, 17% hits
* hit, by the source's call; i = inactive; x = not tested or not shown. Rule as the data show it, unless noted: active = inhibition above about 30%; inactive = the rest.

SMILES	SARS 3CLpro inh	DUSP3 inh	CCHF vOTU inh-1	PriA SSB inh	Mtb hypoxia inh	CCHF vOTU inh-2
O=C(NCCc1ccccc1Cl)[C@@H]1CCCN1C(=O)[C@@H](NS(=O)(=O)c1ccc(F)cc1F)C1CCCCC1	x	x	33.9*	x	x	-9.3
CO[C@@H](CNC(=O)c1ccoc1)c1ccco1	x	x	x	-11.0	x	x
COc1cc(C(=O)Nc2ccon2)ncn1	x	x	x	2.0	x	x
CN(C(=S)Nc1ccc(Oc2ccccc2)cc1)c1ccc(O)cc1	-0.7	-3.9	30.2*	25.6	2.6	-24.0
O=C(O)c1cccc(Cn2c(Cl)c(C=NNC(=O)c3ccc(O)cc3)sc2=O)c1	x	x	x	x	13.3	x
CCCCNC(=O)c1cccc(S(=O)(=O)N2CC3(C)CC2CC(C)(C)C3)c1 (stereo not given)	x	x	30.8*	-5.3	1.4	14.0
O=C(CSc1ccc2nnc(-c3ccccn3)n2n1)Nc1ccccc1	-0.8	36.6	-3.0	-10.4	3.4	x
COc1ccc(N2C(=O)/C(=C/c3ccc(N(C)C)o3)C(=O)NC2=S)cc1	-1.4	34.4	28.1	-12.6	8.3	x
Fc1ccc(NC(=S)Nc2cccc3cnccc23)cc1	-0.8	21.7	50.1*	15.8	0.3	64.8*
COC(=O)c1nc(-c2ccc3c(n2)C(=O)C(N)=C(OC)C3=O)c(N)c(-c2ccc(OC)c(OC)c2O)c1C	-2.3	0.4	37.2*	27.6	17.7	105.8*
COc1cccc(NC2=C(NCCO)C(=O)c3ccccc3C2=O)c1	-4.9	-18.5	34.6*	62.1	12.1	-2.3
O=C(c1ccc(=O)[nH]n1)N1CCSC(c2ccccc2F)CC1 (stereo not given)	x	x	x	-7.0	x	x
COc1cccc(C(=O)N2CC(Oc3cccnc3)C2)c1	x	x	x	-4.0	x	x
O=C1CCCN1c1ccc(S(=O)(=O)O)cc1	x	x	x	-5.7	x	x
Cc1[nH]c2ccccc2c1/C=N/Nc1nncn1N	0.2	24.3	113.1*	x	x	-0.7
COc1ccc2ccccc2c1C1CC(=O)N2CN(C)CSC2=C1C#N (stereo not given)	1.9	18.9	78.5*	-3.4	11.8	56.1*
COc1ccc(CNc2ccc3cn[nH]c3c2)c(OC)c1OC	2.6	-1.8	39.8*	46.0	7.5	-18.1
C#CCN1CC(COc2ccccc2)Oc2cccc(Oc3ccc(SC)c(C)c3)c2S1(=O)=O (stereo not given)	x	x	31.0*	x	x	-12.6
CCCC(=O)NCCc1ccc2c(c1)CCCN2CCC	x	x	x	28.0	x	x
CN(C(=S)Nc1cccnc1)c1ccc(O)cc1	-1.9	7.3	48.9*	-8.4	-1.3	-14.7
Cn1c(C(=O)N2CCC(C(=O)N3CCN(Cc4ccc5c(c4)OCO5)CC3)CC2)cc2sccc21	1.1	15.1	-0.6	-5.5	0.3	x
O=C(NCc1nnc(SCc2ccccc2)o1)c1c(F)cccc1F	x	x	x	-12.0	x	x
O=[N+]([O-])c1ccc(N/N=C/c2ccc(O)c(O)c2O)c(S(=O)(=O)N2CCOCC2)c1	2.0	19.7	34.3*	x	x	4.3
COc1ccc(NC(=O)C(=O)NCC2CCN(Cc3cccs3)CC2)cc1OC	x	x	x	-18.0	x	x
O=C(c1cccc(Cl)c1)N1CCN(c2nc3ccccc3s2)CC1	x	x	x	0.0	x	x
SMILES	SARS 3CLpro inh	DUSP3 inh	CCHF vOTU inh-1	PriA SSB inh	Mtb hypoxia inh	CCHF vOTU inh-2
O=C(NCCOc1ccc2nnc(-c3ccccc3Cl)n2n1)C1CC1	x	x	x	-6.0	x	x
CN(C)c1ccc(N=Nc2ccccc2C(=O)OCC(=O)N2CCCCCC2)cc1	1.4	-1.2	3.6	63.7	18.7	x
O=C(N/N=C/c1c(O)n(CCc2ccccc2)c(=O)[nH]c1=O)c1ccccc1O	1.3	16.5	32.2*	x	-0.9	-7.5
O=C1N=C(N2CCOCC2)S/C1=C\c1cccs1	2.4	7.8	5.5	-4.6	x	x
FC(F)(F)c1ccc(CNCCc2ccc3c(c2)OCO3)cc1	-3.3	27.1	29.6*	-9.7	-2.8	-14.2
CCCCNC(=O)c1nc(C2CCN(S(=O)(=O)c3csc(C(=O)O)c3)CC2)oc1-c1ccccc1	x	x	29.6*	x	x	3.9
Cc1ccc(C(=O)OCC(=O)Nc2cc(C(C)(C)C)nn2-c2ccccc2)c(O)c1	x	x	33.0*	-3.6	6.5	-5.6
CCOc1cc(Br)cc(C(c2c(C(=O)O)[nH]c3ccccc23)c2c(C(=O)O)[nH]c3ccccc23)c1O	7.5	5.8	43.2*	-9.9	-0.8	21.6
Nc1c(C(=O)Nc2ccc3c(c2)OCCO3)nnn1Cc1ccc(Br)cc1	x	x	30.8*	-2.6	2.0	-8.7
O=C(Cn1cnc(-c2ccc(F)cc2)cc1=O)NCc1ccc(Cl)cc1	x	x	x	-7.0	x	x
CC(=O)N1CCc2cc(S(=O)(=O)NC(C(=O)Nc3ccc4c(c3)OCCO4)C(C)C)ccc21 (stereo not given)	2.4	10.9	29.8*	-10.9	x	-6.8
Cc1ccc2[nH]c3c(c2c1)CCC3=O	6.4	13.1	-48.3	-17.2	4.1	x
COc1cc(-c2coc3c(C(=O)NCc4ccccc4)cccc23)ccc1O	x	x	40.7*	x	x	-4.6
CCCCOC(=O)CSc1nc2c(c(=O)[nH]c(=O)n2C)n1C/C=C(\C)Cl	-3.8	-4.0	30.9*	-9.7	x	-10.1
Fc1cc(-c2ccncc2)c2ncccc2c1	x	x	x	33.6	x	x
O=C(Nc1nc2c(s1)Cc1ccccc1-2)c1sc2ccccc2c1Cl	x	x	x	-13.0	x	x
O=C(O)CN1C(=O)/C(=C\c2cc(Br)ccc2OCc2ccccc2Cl)SC1=S	-3.0	11.3	24.8	8.0	2.2	x
C/C(=N/NC(=O)c1cc(C(C)C)[nH]n1)c1cccc2ccccc12	x	x	x	-23.0	x	x
O=C(Nc1nc2c(s1)CCCC2)c1cc(Cl)sc1Cl	x	x	x	1.0	x	x
Cc1ccc(N2C(=O)[C@@H]3[C@H](C2=O)C2c4ccccc4C=CN2[C@@H]3C(=O)c2ccco2)c(C)c1 (stereo not given in full)	-2.6	1.5	95.1*	14.4	x	53.0*
COC(=O)c1ccccc1NC(=O)C1CCCC1	1.4	-0.2	-14.0	-21.5	-13.1	x
COC(=O)c1ccccc1NC(=O)COC(=O)C1CCCCC1	1.4	3.3	32.0*	-8.8	9.1	-8.5
CCOC(=O)c1c(S(=O)(=O)NCC(=O)NCc2ccc(C)cc2)c(C)n(C)c1C	-3.0	-14.4	41.6*	-2.4	5.0	-11.5
COc1ccc2nc(SCC(=O)Nc3nonc3C)[nH]c2c1	0.9	3.4	-4.0	3.5	14.3	x
CC(=O)Nc1ccc(NC(=O)C(C)Sc2nnnn2-c2cccc(C)c2)cc1 (stereo not given)	x	x	x	2.0	x	x
SMILES	SARS 3CLpro inh	DUSP3 inh	CCHF vOTU inh-1	PriA SSB inh	Mtb hypoxia inh	CCHF vOTU inh-2
O=C1CCN(CC2CCCCC2)C=C1C(=O)c1ccccc1	x	x	32.5*	-18.2	x	-12.8
COC(=O)c1cc(N=Nc2c(O)ccc3ccccc23)cc(C(=O)OC)c1	x	x	x	9.0	x	x
C=CC[C@@H](CC(=O)N[C@H](CO)Cc1ccccc1)C(=O)N[C@@H](COC(=O)[C@H](CC=C)CC(=O)OC(C)(C)C)Cc1ccccc1	x	x	20.0	5.9	x	x
COC(COC(N)=O)C1=C(N2CC2)C(=O)C(C)=C(N2CC2)C1=O (stereo not given)	x	x	31.7*	1.8	x	12.9
Cc1sc2nc(SCc3nnc(-c4cccs4)o3)n(C3CCCC3)c(=O)c2c1C	3.7	29.9	30.9*	-4.3	5.2	-2.4
O=S(=O)(NCC[C@H](O)c1cccc2ccccc12)c1cccc(Cl)c1	x	x	x	-2.0	x	x
Cc1ccc(N2C(=O)[C@@H]3[C@H](C2=O)C2c4ccccc4C=CN2[C@@H]3C(=O)c2ccco2)cc1 (stereo not given in full)	3.1	25.0	77.7*	13.0	x	101.3*
C[C@H]1CCC(=O)N([C@H](COc2ccccc2)Cc2ccccc2)CC1	-1.7	12.7	30.8*	-64.5	x	5.7
C[C@H]1CNCCN1c1ccc(N2CC[C@@H](O)C2)c(C#N)c1	x	x	34.3*	x	x	-19.8
